Results from PubChem BioAssay (NCI).
The panel holds about 83,000 compounds, 20% with a hit somewhere; the sample as a whole holds those more often.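 For each line, cells grew in 96-well plates with the test compound present at a single concentration for 48 hours.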 Active and inactive are the calls of the source.

The molecules below were run on UO-31 renal (assay: NCI-60 one-dose screen, 48 h (100 = growth as untreated, 0 = no growth, -100 = all killed)). Conditions: 10 µM unless noted.
Protocol: Growth inhibition of the UO-31 human tumor cell line is measured as a screen for anti-cancer activity. Cells are grown in 96 well plates and exposed to the test compound for 48 hours. Compounds are tested at a single concentration, which is 10^-5 M for most compounds. The reported endpoint is percent growth (GI% or GIPRCNT), where numbers from 0 - 100% represent growth inhibition, and numbers from -100% - 0 represent cell death. For example, a value of 40 represents 60% growth inhibition. A value of 0 means no net growth occurred over the course of the experiment. A value of -40 indicates 40% of cells at the beginning of the experiment died by the end of the experiment. A value of -100 means all cells are dead at the end of the experiment.
NCI-60 Human Tumor Cell Lines Screen was performed using the standard one-dose NCI protocol, which is described in more detail at https://dtp.cancer.gov/discovery_development/nci-60/default.htm.
Compounds with GIPRCNT values below 10 were considered active. Activity score was based on GIPRCNT using the following formula: […]
Score is 0 for GIPRCNT values of 100 or above, 50 for GIPRCNT values of 0, and 100 for GIPRCNT values of -100.

SMILES | growth
CCOc1ccc(NC(=S)N2CCC(CCCC3CCN(C(=S)Nc4ccc(OCC)cc4)CC3)CC2)cc1 | -7.89% (active)
O=C(CCCl)OCCOc1ccccc1 | 88.5% (inactive)
CSc1cnc2ccccc2n1 | 78.4% (inactive)
COC(=O)c1ccccc1C(=O)c1c(C)cc(C)cc1C | 92.9% (inactive)
COc1nc(Nc2cccc(C(F)(F)F)c2)nc(OC)n1 | 84.3% (inactive)
Nc1cc(F)ccc1[N+](=O)[O-] | 94.2% (inactive)
CCOC(=O)Nc1nccs1 | 88.1% (inactive)
CC1(C)OC2C(CO)OC(n3ccc(=O)[nH]c3=O)C2O1 (stereo not given) | 88% (inactive)
Cn1c(=O)[nH]c2ccccc2c1=O | 95.5% (inactive)
O=C(NC(=S)N1CC=CCC1)c1ccccc1 | 87% (inactive)
N#Cc1ccc(OC(=O)Nc2c(Cl)cc(Cl)cc2Cl)cc1 | 83.1% (inactive)
C=C1SC(=Nc2c(C)cccc2C)N(c2nc(Cl)nc(Cl)n2)C12CCCCC2 | 75.6% (inactive)
O=C(O)c1ccccc1Cc1ccc2c(c1)CCCC2 | 73.1% (inactive)
CS(=O)CC(=N\O)/C(CS(C)=O)=N\O (stereo not given) | 85.3% (inactive)
O=c1nc(Nc2cccc(Cl)c2)oc2cc(Cl)oc(=O)c12 | 47.9% (inactive)
Cc1cc2c3ccc(C)[n+](C)c3ccc2n1C | 27.1% (inactive)
CCN(C(C)=O)c1ccc([N+](=O)[O-])cc1 | 89.7% (inactive)
CC(=O)Oc1c(Cl)cccc1-c1ccccc1 | 84.8% (inactive)
ClCC(Cl)[C@@H]1CC2C=CC1C2 (stereo not given in full) | 88.7% (inactive)
CC(C)C1CCC(C)C(O)C1 (stereo not given) | 89.3% (inactive)

SMILES | growth
CN=S(=O)(OCCCCCOS(=O)(=NC)c1ccc(C)cc1)c1ccc(C)cc1 (stereo not given) | 49.4% (inactive)
Nc1cccc2cccc(O)c12 | 52.8% (inactive)
COc1ccc2c(c1)Nc1ccccc1S2 | 93% (inactive)
C=C1CC2(OC1=O)C(=O)N(C)c1ccc(I)cc12 (stereo not given) | -66% (active)
O=[N+]([O-])c1ccc(-c2nc(N(CCO)CCO)c3ccccc3n2)o1 | -40.6% (active)
CC(=O)NNC(=S)N/C=C/c1c(C)ccc([N+](=O)[O-])c1[N+](=O)[O-] | 92% (inactive)
Cn1c2ccccc2c2nnc(NCCCCO)nc21 | 68.4% (inactive)
C=C(C)COc1ccc(C(C)(C)C)cc1 | 95.3% (inactive)
CCOC(=O)CNC(=O)Sc1ccc(C(C)(C)C)cc1 | 64.2% (inactive)
O=C1NC(=O)C(c2ccccc2)O1 (stereo not given) | 87.6% (inactive)
CC12CCC3c4ccc(O)cc4CCC3C1CCC2=O (stereo not given) | 81.7% (inactive)
C=C(OC(C)=O)c1ccccc1 | 101% (inactive)
OC1Cc2ccccc2C1 | 97.5% (inactive)
Cc1ccccc1NC(=O)Oc1ccc(Cl)cc1C(=O)c1ccccc1 | 49.1% (inactive)
CCCCOC(=O)c1ccccc1O | 99.2% (inactive)
COc1cc(OC)c(NC(=O)C(Sc2nc(C)cc(C)c2C#N)c2ccccc2)cc1Cl (stereo not given) | 102% (inactive)
COc1nc2ccccc2s1 | 73.3% (inactive)
O=S(=O)(OCCOS(=O)(=O)c1ccccc1)c1ccccc1 | 83.2% (inactive)
O=CNCCc1ccccc1 | 87.8% (inactive)
Cc1[nH]n(-c2ccccc2)c(=O)c1C=NC(=S)C(N)=S | 85.2% (inactive)
